# Measurements: PubChem BioAssay (Tox21)
# Values joined by “and” are separate entries in the source; they are usually repeats but may differ in a detail not shown here. Equal entries are not always repeated. Values without a mark were called inactive. Inconclusive results are not listed. A call without a number means that no potency is given here. Active and inactive are the calls of the source. Unless noted, the call rests on the fitted dose curve; in most records, active means well fitted curve in the direction sought with a large enough effect in the repeat runs; inconclusive means weak or mixed curves; inactive means no such curve, though single readings can be large; an effect the other way counts as inactive or inconclusive.
# How the values were obtained:
# [1] = qHTS assay to identify small molecule agonists of the estrogen receptor alpha (ER-alpha) signaling pathway in the presence of an antagonist - cell viability counter screen (AID 1259386);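 further: cells exposed to compounds for 22 h at 37 °C before the viability read; nearly all actives have a fitted effect of over 30% in size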; further: potency means the concentration at half of the fitted maximal effect
# In short: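 Steps: 5-day stripped-FBS culture; seed and incubate 24hr; add ICI-182,780 (10.0nM final); pin 15-point compound titration; incubate 22hr at 37C; add CellTiter-Fluor at 21hr; read fluorescence.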
# [2] = target: Thyrotropin-releasing hormone receptor (Homo sapiens) (UniProt P34981); assay: qHTS assay to identify small molecule antagonists of the thyrotropin-releasing hormone receptor (TRHR) signaling pathway (AID 1346877; active means well fitted inhibition curve with a large enough effect in the repeat runs, not every such curve was filed as active; further: series mostly up to about 51 µM)
# Thyrotropin-releasing hormone receptor (Homo sapiens), sequence (P34981 whole entry, looked up): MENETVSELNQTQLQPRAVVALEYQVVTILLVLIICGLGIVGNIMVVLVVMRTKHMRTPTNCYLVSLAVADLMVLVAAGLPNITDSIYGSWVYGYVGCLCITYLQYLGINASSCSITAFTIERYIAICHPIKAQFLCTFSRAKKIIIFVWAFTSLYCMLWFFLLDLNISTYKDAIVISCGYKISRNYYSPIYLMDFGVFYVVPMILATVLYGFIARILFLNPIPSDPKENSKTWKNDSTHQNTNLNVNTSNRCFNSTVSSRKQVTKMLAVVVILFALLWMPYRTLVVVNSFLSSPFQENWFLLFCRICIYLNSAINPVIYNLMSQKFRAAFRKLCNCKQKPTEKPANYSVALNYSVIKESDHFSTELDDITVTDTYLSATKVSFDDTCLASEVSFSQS
# In short: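 Human TRHR in HEK293 cells; inhibition of the intracellular calcium rise triggered by 1 nM TRH was followed by fluorescence over 3 min. Compounds were run at 15 concentrations, three replicates each.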
# [3] = target: Thyrotropin-releasing hormone receptor (Homo sapiens) (UniProt P34981); assay: qHTS assay to identify small molecule agonists of the thyrotropin-releasing hormone receptor (TRHR) signaling pathway (AID 1346891; calls by dose curve;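 further: HEK293 cells expressing TRHR with calcium dye readout; series mostly up to about 58 µM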)
# In short: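 In 1536-format, 1500 TRHR-Hek293 cells per well grew 18 h, took up calcium dye for 2 h at 37 °C, received compound, and were read kinetically; 15-point titrations, triplicates.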
# [4] = Human pregnane X receptor (PXR) small molecule agonists, qHTS cell viability counter screen (AID 1346977); further: nearly all actives have a fitted effect of over 50% in size; further: potency means the concentration at half of the fitted maximal effect
# In short: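 Readout is CellTiter-Fluor fluorescence from PXR-Luc HepG2 cells. Plated cells rested 5hr, then were treated with compounds for 24hr at 37C and 5% CO2, with reagent present during the last hour.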
# [5] = Caspase-3/7 induction in HepG2 cells by small molecules, qHTS assay (AID 1346978); further: nearly all actives have a fitted effect of over 15% in size; further: potency means the concentration at half of the fitted maximal effect
# In short: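 Caspase-3/7 induction was measured by Caspase-Glo 3/7 luminescence (30 min, room temperature) after a 17 hr compound exposure of wild-type HepG2 cells seeded at 2,000 per well and pre-incubated 5 hr.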
# [6] = Caspase-3/7 induction in CHO-K1 cells by small molecules, qHTS cell viability counter screen (AID 1346979); further: nearly all actives have a fitted effect of over 35% in size; further: potency means the concentration at half of the fitted maximal effect
# In short: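 To flag cytotoxic compounds, treated CHO-K1 wild-type cells were given CellTiter-Fluor at 16hr and read fluorescently after 1hr at 37C; the caspase-3/7 luminescence was measured in these same wells.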
# [7] = Caspase-3/7 induction in CHO-K1 cells by small molecules, qHTS assay (AID 1346980); further: nearly all actives have a fitted effect of over 15% in size; further: potency means the concentration at half of the fitted maximal effect
# In short: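 Luminescent Caspase-Glo 3/7 read (30min, room temperature) quantified apoptosis induction. Cells were wild-type CHO-K1, treated with compound for 17hr at 37 C and 5% CO2.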
# [8] = Caspase-3/7 induction in HepG2 cells by small molecules, qHTS cell viability counter screen (AID 1346981); further: nearly all actives have a fitted effect of over 30% in size; further: potency means the concentration at half of the fitted maximal effect
# In short: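 The parent HepG2 line is plated at 2,000 cells per well and rested 5 hr before compound pinning from DMSO stocks. Following a 16-hr treatment at 37 C, a fluorogenic live-cell substrate (CellTiter-Fluor) reports viability after 1 hr.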
# [9] = target: Progesterone receptor (Homo sapiens) (UniProt P06401); assay: qHTS assay to identify small molecule agonists of the progesterone receptor (PR) signaling pathway (AID 1346784; calls by dose curve; further: nearly all actives have a fitted effect of over 30% in size)
# Progesterone receptor (Homo sapiens), sequence (P06401 whole entry, looked up): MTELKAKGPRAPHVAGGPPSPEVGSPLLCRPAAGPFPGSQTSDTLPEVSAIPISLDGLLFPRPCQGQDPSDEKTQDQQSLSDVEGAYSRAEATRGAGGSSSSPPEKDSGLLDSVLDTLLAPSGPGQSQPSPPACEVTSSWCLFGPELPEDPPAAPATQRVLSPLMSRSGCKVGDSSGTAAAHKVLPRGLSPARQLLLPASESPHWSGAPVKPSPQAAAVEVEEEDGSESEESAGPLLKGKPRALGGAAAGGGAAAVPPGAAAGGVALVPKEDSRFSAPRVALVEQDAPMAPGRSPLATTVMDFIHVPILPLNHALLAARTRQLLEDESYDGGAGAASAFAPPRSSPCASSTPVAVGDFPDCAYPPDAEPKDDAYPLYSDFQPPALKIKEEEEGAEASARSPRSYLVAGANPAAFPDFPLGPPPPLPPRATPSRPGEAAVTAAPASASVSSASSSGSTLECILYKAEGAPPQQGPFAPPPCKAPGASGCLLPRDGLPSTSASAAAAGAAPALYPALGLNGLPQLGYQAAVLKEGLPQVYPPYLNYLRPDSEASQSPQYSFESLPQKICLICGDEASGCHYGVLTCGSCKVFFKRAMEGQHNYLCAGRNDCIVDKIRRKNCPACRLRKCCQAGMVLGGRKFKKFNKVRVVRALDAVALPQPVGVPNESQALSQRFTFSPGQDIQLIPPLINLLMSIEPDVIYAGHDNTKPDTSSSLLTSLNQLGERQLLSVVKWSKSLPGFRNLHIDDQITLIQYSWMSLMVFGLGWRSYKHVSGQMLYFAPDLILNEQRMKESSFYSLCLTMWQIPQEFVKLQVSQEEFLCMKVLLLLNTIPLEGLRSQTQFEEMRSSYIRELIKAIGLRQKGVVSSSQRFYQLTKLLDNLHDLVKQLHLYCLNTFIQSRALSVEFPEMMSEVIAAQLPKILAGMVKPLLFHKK
# In short: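 Using charcoal-stripped serum (2%) to limit endogenous steroids, PR-UAS-bla HEK 293T cells received compounds for 16 hr at 37C after 6 hr plating; beta-lactamase FRET fluorescence was recorded following 2 hr substrate loading at room temperature.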
# [10] = qHTS assay to identify small molecule agonists of the progesterone receptor (PR) signaling pathway - cell viability counter screen (AID 1346799; calls by dose curve; further: nearly all actives have a fitted effect of over 45% in size; further: potency means the concentration at half of the fitted maximal effect)
# In short: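 Cytotoxicity in PR-bla HEK293T cells: 16 h compound, 37C; CellTiter-Glo added post-FRET read; luminescence after 30 min RT.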
# [11] = qHTS assay to identify small molecule agonists of the TGF-beta/Smad signaling pathway - cell viability counter screen (AID 1346829); further: top concentration of the series differs between compounds; nearly all actives have a fitted effect of over 45% in size
# In short: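 HEK 293T SBE-bla line, 5 hr compound exposure at 37 C, multiplexed CellTiter-Glo viability read by luminescence.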
# [12] = target: Progesterone receptor (Homo sapiens) (UniProt P06401); assay: qHTS assay to identify small molecule antagonists of the progesterone receptor (PR) signaling pathway (AID 1346795; active means well fitted inhibition curve with a large enough effect in the signal ratio in the repeat runs, not every such curve was filed as active; the % refers to the signal ratio; further: potency means the concentration at half of the fitted maximal effect)
# In short: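 Inhibition of R5020-induced (1 nM final) beta-lactamase reporter signal in PR-UAS-bla HEK293T cells was scored by FRET fluorescence after overnight (16 hr) compound treatment.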
# [13] = qHTS assay to identify small molecule antagonists of the progesterone receptor (PR) signaling pathway - cell viability counter screen (AID 1346798); further: nearly all actives have a fitted effect of over 50% in size; further: potency means the concentration at half of the fitted maximal effect
# In short: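 ATP content as viability readout: CellTiter-Glo luminescence, 30 min room temperature, in PR-UAS-bla HEK293T cells after 16 hr compound/R5020 treatment at 37C and 5% CO2.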
# [14] = qHTS assay to identify small molecule antagonists of the TGF-beta/Smad signaling pathway - cell viability counter screen (AID 1346824); further: nearly all actives have a fitted effect of over 50% in size
# In short: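 Cytotoxicity counter-screen run in the same wells as the beta-lactamase Smad reporter read: CellTiter-Glo luminescence after 30 min at room temperature. HEK 293T SBE-bla cells had 5 hr compound exposure at 37 C with TGF-beta1 (0.25 ng/mL stock).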
# [15] = qHTS assay to identify small molecule agonists of the TGF-beta/Smad signaling pathway (AID 1346859; active means well fitted activation curve with a large enough effect in the signal ratio in the repeat runs, not every such curve was filed as active; the % refers to the signal ratio; further: series mostly up to about 77 µM)
# In short: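 Stable Smad binding element-beta-lactamase HEK 293T cells; 5 hr compound exposure at 37 C under 5% CO2; 2 hr room-temperature substrate step; fluorescence excited at 405 nm, collected at 460 nm and 530 nm.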
# [16] = target: Cytochrome P450 2D6 (Homo sapiens) (UniProt P10635); assay: Cytochrome P450 Family 2 Subfamily D Member 6 (CYP2D6) small molecule antagonists: luciferase reporter qHTS assay (AID 1671196); further: nearly all actives have a fitted effect of over 50% in size; further: potency means the concentration at half of the fitted maximal effect
# Cytochrome P450 2D6 (Homo sapiens), sequence (P10635 whole entry, looked up): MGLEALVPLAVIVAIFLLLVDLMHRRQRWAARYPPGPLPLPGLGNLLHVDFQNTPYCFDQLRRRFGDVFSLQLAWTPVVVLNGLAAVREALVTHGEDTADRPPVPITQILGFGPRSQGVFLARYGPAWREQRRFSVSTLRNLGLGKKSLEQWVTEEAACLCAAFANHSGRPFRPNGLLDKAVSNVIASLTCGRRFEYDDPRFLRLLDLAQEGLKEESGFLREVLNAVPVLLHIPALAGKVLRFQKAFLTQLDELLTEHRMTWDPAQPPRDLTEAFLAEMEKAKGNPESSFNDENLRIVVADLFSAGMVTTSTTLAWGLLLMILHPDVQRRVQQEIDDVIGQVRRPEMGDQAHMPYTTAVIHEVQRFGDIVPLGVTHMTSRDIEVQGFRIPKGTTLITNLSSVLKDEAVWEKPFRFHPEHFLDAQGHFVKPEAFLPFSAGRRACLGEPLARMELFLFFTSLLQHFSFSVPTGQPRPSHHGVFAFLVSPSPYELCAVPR
# In short: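 Quantitative HTS of Tox21 chemicals against CYP2D6 using a luminescent proluciferin substrate. After NADPH addition, 1 h room-temperature reaction; luminescence recorded 20 min post detection reagent.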
# [17] = target: Nuclear receptor subfamily 1 group I member 2 (Homo sapiens) (UniProt O75469); assay: Human pregnane X receptor (PXR) small molecule agonists, qHTS assay (AID 1346982); further: nearly all actives have a fitted effect of over 35% in size; further: potency means the concentration at half of the fitted maximal effect
# Nuclear receptor subfamily 1 group I member 2 (Homo sapiens), sequence (O75469 whole entry, looked up): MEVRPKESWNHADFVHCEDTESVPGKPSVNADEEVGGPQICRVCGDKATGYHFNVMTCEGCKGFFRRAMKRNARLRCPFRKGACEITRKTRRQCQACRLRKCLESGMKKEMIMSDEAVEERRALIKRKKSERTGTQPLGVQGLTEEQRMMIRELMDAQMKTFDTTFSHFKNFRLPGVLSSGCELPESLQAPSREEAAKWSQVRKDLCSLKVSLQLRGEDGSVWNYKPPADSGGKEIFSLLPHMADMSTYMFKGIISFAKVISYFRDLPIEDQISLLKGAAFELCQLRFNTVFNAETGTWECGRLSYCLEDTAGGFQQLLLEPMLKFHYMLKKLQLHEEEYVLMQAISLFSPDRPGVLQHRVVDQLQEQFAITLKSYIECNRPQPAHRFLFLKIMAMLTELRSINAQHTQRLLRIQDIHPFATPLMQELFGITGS
# In short: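 After plating in 5% charcoal-stripped FBS and a 5 hr rest, PXR-Luc HepG2 cells received compounds in DMSO. Following 24 hr at 37 C, ONE-Glo was added and light output read.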
# [18] = target: Nuclear receptor subfamily 1 group I member 2 (Rattus norvegicus) (UniProt Q9R1A7); assay: Rat pregnane X receptor (rPXR) activation by small molecules, qHTS assay (AID 1346983); conditions: rPXR luciferase reporter cells, One-Glo luminescence, 24 h; active compounds read high; further: nearly all actives have a fitted effect of over 20% in size
# Nuclear receptor subfamily 1 group I member 2 (Rattus norvegicus), sequence (Q9R1A7 whole entry, looked up): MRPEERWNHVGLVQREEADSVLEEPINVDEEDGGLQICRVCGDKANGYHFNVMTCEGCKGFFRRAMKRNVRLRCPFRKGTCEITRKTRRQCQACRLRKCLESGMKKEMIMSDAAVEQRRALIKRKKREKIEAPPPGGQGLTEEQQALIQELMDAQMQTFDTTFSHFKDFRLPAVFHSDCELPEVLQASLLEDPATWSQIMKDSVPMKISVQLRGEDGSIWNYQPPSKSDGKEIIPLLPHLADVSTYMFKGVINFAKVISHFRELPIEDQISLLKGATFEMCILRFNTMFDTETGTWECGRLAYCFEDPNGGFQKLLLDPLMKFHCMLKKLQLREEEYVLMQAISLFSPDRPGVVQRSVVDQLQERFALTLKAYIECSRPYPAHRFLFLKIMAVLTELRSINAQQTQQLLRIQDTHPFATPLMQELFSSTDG
# In short: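 Luminescent readout (One-Glo luciferase, 30 min room temperature) followed 24 hr compound treatment at 37 C of rPXR cells plated 2,000 per well and preincubated 5hr; qHTS format with compounds delivered in DMSO.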
# [19] = target: Nuclear receptor subfamily 1 group I member 2 (Homo sapiens) (UniProt O75469); assay: CYP3A4 induction through human pregnane X receptor (PXR) by small molecules, qHTS assay (AID 1346984); further: potency means the concentration at half of the fitted maximal effect; nearly all actives have a fitted effect of over 40% in size
# In short: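 Human PXR activation is tracked via CYP3A4 promoter-luciferase in DPX-2 (HepG2) cells. Compounds treat cells for 24hr at 37C, and luminescence is read after One-Glo.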
SMILES,Potency [1],Potency [2],outcome [3],Potency [4],Potency [5],Potency [6],Potency [7],Potency [8],Potency [9],Potency [10],Potency [11],Potency [12],Potency [13],Potency [14],Potency [15],Potency [16],Potency [17],max activation [18] [%],Potency [19]
O=C1CCc2ccc(OCCCCN3CCN(c4cccc(Cl)c4Cl)CC3)cc2N1,29.8 µM (active),inactive,inactive,16.8 µM (active),inactive,21.1 µM (active),inactive,23.7 µM (active),–,–,–,–,–,–,–,–,–,–,–
O=c1c(O)c(-c2ccc(O)cc2O)oc2cc(O)cc(O)c12,–,inactive,inactive,–,inactive,–,inactive,–,inactive,inactive,inactive,–,–,–,–,–,–,–,–
Nc1cc(Cl)c(O)c(Cl)c1,–,–,–,inactive,inactive,–,inactive,inactive,inactive,inactive,inactive,inactive,inactive,inactive,inactive,15.9 µM (active),–,–,–
CCc1oc2ccccc2c1C(=O)c1cc(I)c(O)c(I)c1,–,–,–,–,inactive,–,inactive,inactive,–,–,inactive,21.1 µM (active),–,inactive,inactive,–,inactive,-8.05,25.1 µM (active)
[Cu+],–,–,–,inactive,inactive,inactive,inactive,inactive,inactive,inactive,inactive,inactive,inactive,–,inactive,–,inactive,–,–
C=CC(=O)Nc1cc2c(Nc3ccc(F)c(Cl)c3)ncnc2cc1OCCCN1CCOCC1,–,inactive,–,–,–,5.96 µM (active),inactive,5.96 µM (active),inactive,–,inactive,–,–,inactive,–,–,10.6 µM (active),–,–
O=C(c1ccc(O)c(O)c1)c1ccc(O)cc1O,–,–,–,–,–,54.4 µM (active),inactive,–,–,–,inactive,15.3 µM (active),–,inactive,–,3.55 µM (active),54.4 µM (active),–,–
COc1ccc2c(c1)c(CC(=O)OC/C=C(\C)CC/C=C(\C)CCC=C(C)C)c(C)n2C(=O)c1ccc(Cl)cc1,inactive,inactive,inactive,inactive,inactive,inactive,inactive,inactive,–,inactive,inactive,–,–,inactive,inactive,–,–,–,–
CCN1C(=O)c2ccccc2C1Nc1ccc(OCCN2CCCCC2)cc1 (centres undefined),–,inactive,inactive,–,inactive,inactive,inactive,inactive,inactive,–,inactive,inactive,–,inactive,inactive,–,1.68 µM (active),–,–
O=C1CCc2cc(OCCCCc3nnnn3C3CCCCC3)ccc2N1,–,inactive,inactive,–,inactive,–,inactive,inactive,inactive,–,inactive,–,–,inactive,–,inactive,13.3 µM (active),–,–
Oc1c(I)cc(Cl)c2cccnc12,–,inactive,inactive,–,inactive,27.3 µM (active) and 29.8 µM (active),inactive,inactive,inactive,inactive,inactive,6.84 µM (active) and 7.5 µM (active),inactive,inactive,inactive,–,24.3 µM (active) and 23.7 µM (active),–,–
CCN(CC)C(=O)c1cc(S(=O)(=O)Cc2ccccc2)c(N2CCC(c3ccccc3)CC2)cc1N(CC)CCN(C)C,inactive,inactive,inactive,13.5 µM (active),19.1 µM (active),21.4 µM (active),24.1 µM (active),17 µM (active),–,8.53 µM (active),–,–,19.1 µM (active),–,–,8.84 µM (active),3.4 µM (active),–,–
c1ccc(C(O[C@@H]2CCCN(CCc3ccc4c(c3)OCO4)C2)c2ccccc2)cc1,–,inactive,–,61.1 µM (active),inactive,–,inactive,–,inactive,–,inactive,–,–,inactive,inactive,2.52 µM (active),inactive,–,–
